“And” between values parts separate entries of the source, which are not always exact repeats. Equal entries are not always repeated. Inconclusive results are not listed. A call without a number means that no potency is given here. The source made the active and inactive calls. Calls come from the whole dose curve; as a rule, active = well fitted cell-killing curve with a large enough effect; inconclusive = small, poorly fitted or top-dose-only effect, or effect the other way; inactive = no such curve, though single readings can be large or run the other way.
assay: Viability qHTS for spleen associated tyrosine kinase inhibitor (SYKi) drug resistant MV4-11 cells (AID 1963824); conditions: SYKi-resistant MV4-11 viability, CellTiter-Glo, 72 h; series mostly up to 45 µM; note: nearly all actives have a fitted effect of over 35% in size
Source text: Department of Medicine, Hematology/Oncology
University Hospital Frankfurt, Germany.
Trials have shown promising clinical activity of the selective SYK inhibitor entospletinib in patients with high expressing HOXA9/MEIS1 acute leukemias. As the development of resistance mechanisms is a common problem in the use of targeted drugs, we performed a chemical library screen to identify drug sensitivities in SYK inhibitor resistant AML cells. […] Glucocorticoids are potent immunosuppressants which work in part by inhibiting the transcription of cytokine genes.
Described herein is a viability screen to look for activity in the SYK inhibitor drug resistant cell line against four NCATS compound libraries (MIPE 5.0, NPC, NPACT, and Kinase) totaling 11372 compounds. Active hits were reacquired for confirmation and further secondary assay testing.
SEQUENCE No. (e.g., 1, 2, 3, etc.); […] (e.g., Cells, Incubation, Reagent, etc.); VALUE; DESCRIPTION.
1; Media; 2uL; white, solid-bottom Corning assay plate.
2; Compounds; 23nL; Echo acoustic dispenser.
3; Cell; 5uL; 500 cells per well.
4: Incubation; 72hr; 37 C, 5% CO2, 95% humidity.
5; Reagent; 3uL; CellTiter-Glo reagent (Promega).
6; Incubation; 10min; room temperature.
7; Detection; Luminescence; ViewLux plate reader (PerkinElmer).
NOTES (numbers refer to Sequence numbers above
1. Quantitative high-throughput screening (qHTS) of small molecule compounds was conducted on drug resistant SYKi MV4-11 cell line.
2. Twenty-three nanoliter of small molecule compounds were added to each assay plates using the Echo acoustic dispenser (Beckman Coulter).
3. Cells were seeded into the assay plates at a final density of 500 cells in 5uL of media per well using the Multidrop Combi dispenser.
4. Plates were covered with stainless steel gasketed lids and incubated for 72 hours at standard cell culture conditions.
5. Viability was assessed by adding 3uL of CellTiter-Glo detection reagent (Promega).
6. Plates were covered with gasket lids and incubated for 10 minutes at room temperature.
7. Luminescence was measured on a ViewLux plate reader (PerkinElmer).
Potency is the fitted concentration of half-maximal effect.

Row | SMILES | Potency
1 | CN(C)CCc1c[nH]c2cccc(OP(=O)(O)O)c12 | inactive
2 | c1ccc2c(c1)Nc1ccccc1S2 | inactive
3 | CO[C@H]1C[C@H](O[C@H]2CC[C@]3(CO)[C@H]4CC[C@]5(C)[C@@H](C6=CC(=O)OC6)CC[C@]5(O)[C@@H]4CC[C@]3(O)C2)O[C@H](C)[C@H]1O | 0.0632 µM (active)
4 | O=C(N/N=C/c1ccc([N+](=O)[O-])o1)c1cc([N+](=O)[O-])cc([N+](=O)[O-])c1O | inactive
5 | CC[C@@H]1C[C@H]2CC[C@H](O2)[C@H](C)C(=O)O[C@@H](C)C[C@@H]2CC[C@@H](O2)[C@@H](C)C(=O)O[C@H](C)C[C@H]2CC[C@H](O2)[C@H](C)C(=O)O[C@@H](C)C[C@@H]2CC[C@@H](O2)[C@@H](C)C(=O)O1 | 0.0385 µM (active)
6 | C=C1[C@@H](C)[C@H]2[C@H](Cc3ccccc3)NC(=O)[C@]23OC(=O)/C=C/C(=O)CCC[C@@H](C)C/C=C/[C@H]3[C@@H]1O | 0.92 µM (active)
7 | CCOC(=O)NC(C)(C)Cc1ccc(Cl)cc1 | inactive
8 | CC[C@H]1C[C@@H]2CC[C@@H](O2)[C@@H](C)C(=O)O[C@H](CC)C[C@H]2CC[C@H](O2)[C@H](C)C(=O)O[C@@H](C)C[C@@H]2CC[C@@H](O2)[C@@H](C)C(=O)O[C@H](CC)C[C@H]2CC[C@H](O2)[C@H](C)C(=O)O1 | 0.0137 µM (active)
9 | COC1C=CC23c4cc5c(cc4COC2(O)CN(C)C3C1)OCO5 (stereo not given) | inactive
10 | O=C(O)Cc1ccccc1 | inactive
11 | O=C(O)c1ccnc2cc(C(OCCN3CCCCC3)c3ccccc3Cl)[nH]c12 (stereo not given) | inactive
12 | CC(C)(C)C(O)C(Oc1ccc(Cl)cc1)n1cncn1 (stereo not given) | 21.7 µM (active)
13 | C=C1C[C@@H]2[C@H](CC[C@]3(C)C(=O)CC[C@@H]23)[C@@]2(C)C=CC(=O)C=C12 | 5.96 µM (active) and 11.8 µM (active)
14 | Clc1ccc([C@]23CNC[C@H]2C3)cc1Cl | inactive
15 | C[C@]12Cc3nonc3C[C@@H]1CC[C@@H]1[C@@H]2CC[C@@]2(C)[C@H]1CC[C@]2(C)O | 16.8 µM (active)
16 | C[C@H](NC(=O)Cc1cc(F)cc(F)c1)C(=O)N[C@@H]1N=C(c2ccccc2)c2ccccc2N(C)C1=O | inactive
17 | Cn1c(COP(=O)(NCCBr)NCCBr)cnc1[N+](=O)[O-] | 5.9 µM (active)
18 | COC(=O)[C@@]12OC[C@]34[C@H]([C@@H](O)[C@@H]1O)[C@@]1(C)CC(=O)C(O)=C(C)[C@@H]1C[C@H]3OC(=O)[C@H](OC(=O)/C=C(\C)C(C)C)[C@@H]24 | 0.0132 µM (active)
19 | COc1cc(CC(C)N)cc(OC)c1OC (stereo not given) | inactive
20 | CCCC[N+]1(C)[C@@H]2CC(OC(=O)[C@H](CO)c3ccccc3)C[C@H]1[C@@H]1O[C@@H]12 (stereo not given in full) | inactive

Row | SMILES | Potency
21 | O=[N+]([O-])c1c2ccccc2cc2ccccc12 | 24.1 µM (active)
22 | C[C@@H]1O[C@@H](OC2CCC3(C=O)C(CCC4C3CCC3(C)C(C5=CC(=O)OC5)C(O)CC43O)C2)[C@H](O)[C@H](O)[C@H]1O[C@@H]1O[C@H](CO)[C@@H](O)[C@H](O)[C@H]1O (stereo not given in full) | 1.72 µM (active)
23 | C=CCC1=C(C)C(OC(=O)C2C(C=C(C)C)C2(C)C)CC1=O (stereo not given) | 9.69 µM (active)
24 | Oc1ccc(Cl)cc1Cc1ccccc1 | 24.6 µM (active)
25 | CCC(C)(O)C1(C(=O)O)COC(=O)C1 (stereo not given) | inactive
26 | C[CH2][Hg][S]c1ccccc1C(=O)O | inactive
27 | CCCN1CCC[C@@H]2Cc3nc(N)ncc3C[C@H]21 | inactive
28 | NNc1ccccc1 | inactive
29 | O=C(Oc1ccc([N+](=O)[O-])cc1)N1CCN(Cc2cccc(Oc3ccccc3)c2)CC1 | 13.2 µM (active)
30 | COc1ccc2c(c1)[nH]c1c(C)nccc12 | 14.6 µM (active)
31 | C[C@@H]1C[C@@H]([C@H](O)CC2CC(=O)NC(=O)C2)C(=O)[C@@H](C)C1 | 841 nM (active) and 590 nM (active)
32 | CCC(C)C(C)(COC(N)=O)COC(N)=O (stereo not given) | inactive
33 | CCC1(CC)C(=O)C=CNC1=O | inactive
34 | C[C@]12Cc3cn[nH]c3C[C@@H]1CC[C@@H]1[C@@H]2CC[C@@]2(C)[C@H]1CC[C@]2(C)O | 18.6 µM (active)
35 | N#CC(OC1OC(COC2OC(CO)C(O)C(O)C2O)C(O)C(O)C1O)c1ccccc1 (stereo not given) | inactive
36 | COc1ccc(C(c2ccc(OC)cc2)C(Cl)(Cl)Cl)cc1 | 21.5 µM (active)
37 | CC(=O)O[C@@H]1[C@H]2CC[C@H]3[C@@](C)(O)[C@@H]4C[C@H](O)C(C)(C)[C@@]4(O)[C@H](O)C[C@@]13C[C@@]2(C)O | inactive
38 | Nc1ccc(Cl)cc1 | inactive
39 | Fc1cc(F)c2c(c1)[C@H]1C=CC[C@H]1C(c1cccnc1)N2 (stereo not given in full) | 3.66 µM (active)
40 | CC(C)NC(C)C | inactive

From PubChem BioAssay (NCATS)
